Compound activity (PubChem BioAssay)
TSHR antagonist: antagonists of human thyroid stimulating hormone receptor. P16473. AID 504810. activity change, negative = inhibition, % at 11.5 µM. 330,000 compounds, 0.2% hits. TSHR-expressing cells, TSH-stimulated cAMP HTRF, 2 h; hits give low values;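 active = activity change below a set negative limit, meaning inhibition stronger than a set level, cut at about -70% in these data; inconclusive = activity change between two set negative limits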
Target sequence (P16473 whole entry, looked up): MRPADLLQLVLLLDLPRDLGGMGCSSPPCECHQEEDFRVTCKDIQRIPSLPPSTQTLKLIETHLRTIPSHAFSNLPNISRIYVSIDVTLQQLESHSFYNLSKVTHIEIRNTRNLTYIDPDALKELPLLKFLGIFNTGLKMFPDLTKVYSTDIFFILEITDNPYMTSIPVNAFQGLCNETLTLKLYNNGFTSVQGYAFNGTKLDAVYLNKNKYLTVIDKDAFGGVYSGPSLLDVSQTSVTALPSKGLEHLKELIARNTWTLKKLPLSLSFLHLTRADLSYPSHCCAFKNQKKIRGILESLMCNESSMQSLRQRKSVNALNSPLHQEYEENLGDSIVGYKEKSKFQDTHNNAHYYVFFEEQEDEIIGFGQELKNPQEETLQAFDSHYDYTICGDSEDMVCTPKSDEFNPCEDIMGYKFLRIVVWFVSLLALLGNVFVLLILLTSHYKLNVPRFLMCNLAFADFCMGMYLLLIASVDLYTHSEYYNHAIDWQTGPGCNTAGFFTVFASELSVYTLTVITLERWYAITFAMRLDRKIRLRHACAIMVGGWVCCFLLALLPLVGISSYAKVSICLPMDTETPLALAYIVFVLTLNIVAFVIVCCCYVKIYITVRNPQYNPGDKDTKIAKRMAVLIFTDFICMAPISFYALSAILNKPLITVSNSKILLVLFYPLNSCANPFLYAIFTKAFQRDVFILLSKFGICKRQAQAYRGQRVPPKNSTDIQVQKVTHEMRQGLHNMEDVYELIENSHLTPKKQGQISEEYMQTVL
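Cell-based HTRF cAMP assay; TSHR cells + compound, TSH EC80 (4nM final), 2 h, 37 deg C. Lysis with anti-cAMP cryptate and cAMP-d2, 30 min RT, read 665/620 nm.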
ELG1 repair inh: inhibitors of ELG1-dependent DNA repair in HEK293T cells | HEK293T ELG1-luciferase reporter, luminescence, 16 h; DNA damage induced by 5-fluorouridine | AID 504467 | 330,000 compounds, 2.3% hits | Potency, µM (top dose mostly 46.1 µM), for inactives: at the top dose activity change, negative = inhibition, usual class: inhibitors; note: potency is the fitted concentration of half-maximal effect; nearly all actives have a fitted effect of over 55% in size
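In this reporter screen, reduction of luminescence relative to DMSO vehicle indicated activity. Compounds and 5-fluorouridine were added together to 2,000 cells per well, incubated for 16 hr at 37 °C, then developed with ONE-Glo.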
RORg inh: blocks mouse ROR gamma transcriptional activity | P51450 | Drosophila S2 Gal4-RORgamma UAS-luciferase reporter, 20 h | Potency, µM (titrated, usually from 53.6 µM), inactives show at the top dose activity change, negative = inhibition, usual class: inhibitors | 310,000 compounds, 5.4% hits; note: potency is the fitted concentration of half-maximal effect; nearly all actives have a fitted effect of over 60% in size
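Drosophila S2 cells stably expressing Gal4-DBD/mouse RORγ fusion under metallothionein promoter plus UAS-luciferase; compound 1 h, then 700 uM CuSO4 induction for 20 h at ambient temperature; inhibition read as reduced luminescence.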
B2AR arrestin: recruits beta-arrestin to the human beta2-adrenergic receptor. P07550. beta-arrestin recruitment to beta2AR, cell-based reporter. Potency, µM (highest dose often 46.1 µM), inactives show at the highest dose activation, hits mostly activators. 330,000 compounds, 0.02% hits. AID 492947;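 note: potency is the fitted concentration of half-maximal effect; 0% = DMSO controls and full agonism = EC100 isoproterenol or metaproterenol; nearly all actives have a fitted effect of over 65% in size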
VP16 counter: counter-screen for ROR gamma inhibitors: Gal4-VP16 reporter | Drosophila S2 Gal4-VP16 UAS-luciferase, luminescence, 20 h | Potency, µM (titrated, usually from 53.6 µM), inactives show at the highest dose activity, negative = inhibition, most hits filed as inhibitors | 310,000 compounds, 3.5% hits;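 note: Gal4-VP16 expression switched on by copper sulfate through the metallothionein promoter; potency is the fitted concentration of half-maximal effect; nearly all actives have a fitted effect of over 50% in size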
The depositor's hits bear a star; u = inconclusive; x = no result shown; [ ] = another dose, or the depositor's remark. This is a sample that favours compounds with a hit; in the whole collection about 7.5% have one here. Unless noted, calls come from the whole dose curve; as a rule, active = well fitted curve in the direction sought with a large enough effect; inconclusive = small, poorly fitted or top-dose-only effect, or another doubt; inactive = no such curve, though single readings can be large; an effect the other way counts as inactive or inconclusive. Unless noted, % is set by controls: 0 for no effect and ±100 for the full control effect.

SMILES	TSHR antagonist	ELG1 repair inh	RORg inh	B2AR arrestin	VP16 counter
COc1ccc(CN2CCC3C=CCC(C(=O)O)C3C2=O)cc1OC (centres undefined)	x	x	-13%	x	-7%
CCOC(=O)C1CCCN(c2c(NCCc3ccc(Cl)cc3)c(=O)c2=O)C1 (centres undefined)	-6	0%	-13%	0%	12%
O=C(N/N=C/c1ccccn1)c1cc(Br)ccc1O	10	14%	4µM*	0%	4.5µM*
Cc1[nH]c2ccccc2c1-c1nc2ccccc2[nH]c1=O	-2	u	6%	4%	10%
CC1CCCC/C1=N\NC(=S)Nc1ccccc1 (centres undefined)	-12	17%	-111%	0%	-1%
CCOC(=O)c1ccc(NC(=O)c2nc[nH]c2C(=O)N2CCc3ccccc3C2)cc1	5	u	3.5µM*	-1%	u
CCN(CC)c1ccc(C(=O)NNC(=O)CN2C(=O)NC3(CCCCC3)C2=O)cc1	-2	11%	x	0%	x
C/C(=C\C(=O)Nc1nccs1)c1ccccc1	x	x	8.9µM*	x	11µM*
COc1ccc(CCn2c(-c3ccc(Cl)cc3)n[nH]c2=S)cc1OC	-1	-19%	1.6µM*	0%	u
O=C(CCc1ccc(S(=O)(=O)NCCc2ccccc2)cc1)N1CCN(Cc2ccc3c(c2)OCO3)CC1	-21	23µM*	38%	0%	u
CCC(=O)N1CCc2cc(Br)cc(S(=O)(=O)CCC(=O)N(C)c3cccc(C)c3)c21	-7	x	x	0%	x
CC1=NN(C(=O)c2csc(C)c2)C(O)(C(F)(F)F)C1 (centres undefined)	-4	-2%	3.5µM*	0%	5.6µM*
Cc1ccc(CNC(=O)c2cc3c(=O)n4ccccc4nc3n(Cc3ccco3)c2=N)cc1	-11	-3%	3.2µM*	0%	2.8µM*
Cc1ccc(NC(=O)CCCN2C(=S)NC(C)(C)CC2C)cc1 (centres undefined)	0	-6%	13µM*	-1%	u
c1ccc(-c2cnnn2-c2ccccc2)cc1	25	13%	0%	0%	2%
O=C(CC1CCCCC1)Nc1nc2ccccc2s1	-3	u	-11%	0%	1%
CN(C)S(=O)(=O)c1ccc(C(=O)Nc2nc(-c3cccs3)cs2)cc1	u	12µM*	3%	0%	-19%
CN(C)C(=O)c1nc2ccc(Cl)cn2c1CN1CCCC(OCc2cccnc2)C1 (centres undefined)	-3	1%	10%	0%	-7%
CCCCNc1nnc(SCC(=O)N2CCN(S(=O)(=O)c3ccc4ccccc4c3)CC2)s1	-2	23µM*	17%	0%	6%
CCN(c1ccccc1)S(=O)(=O)c1ccc(Cl)c(NC(=O)CNC(C)c2ccccc2)c1 (centres undefined)	-10	15µM*	x	0%	x
CSCSC1=C(C#N)C(c2ccccc2Cl)C(C(C)=O)=C(C)N1 (centres undefined)	-80*	1%	9%	0%	0%
CCOc1ccc(NC(=O)c2sc3nc4n(c(=O)c3c2C)CCC4)cc1	0	-1%	8%	0%	-11%
CN1C(=O)C(C)(C)c2cc(S(=O)(=O)N3CCCC(C(=O)NCc4ccc(Cl)cc4)C3)ccc21 (centres undefined)	-9	15µM*	38%	0%	3%
O=C(Nc1ccccc1)N1CCC(=S)Nc2ccccc21	8	0%	-35%	-1%	-4%
CN(CC(=O)Nc1ccccc1Br)C(=O)CCc1nc2ccccc2c(=O)[nH]1	2	19%	x	0%	x
COc1cc(/C=N/NC(=O)C2C3CCCCC32C)cc(Br)c1O (centres undefined)	-21	5%	7.1µM*	-1%	5µM*
CCN(CC)C(=O)CSc1nc2ccc(NC(=O)CSc3nnc(COc4ccccc4C)n3C)cc2s1	-20	8.2µM*	-14%	0%	4%
